# Rows were chosen to be rich in hits. Some 3% of all compounds tested hit in one or more screens of this group.
# Sm TGR inh: blocks Schistosoma mansoni thioredoxin glutathione reductase; Q962Y6; purified TGR, DTNB reduction, TNB absorbance 405 nm; Potency, µM (series often up to 114 µM), for inactives: top-dose activity change, negative = inhibition, hits mostly inhibitors; 360,000 compounds, 3% hits; active = well fitted inhibition curve with a large enough effect; inconclusive = small, poorly fitted or top-dose-only effect; inactive = no such curve, though single readings can be large or run the other way; note: % is set by controls: 0 for no effect and ±100 for the full control effect; nearly all actives have a fitted effect of over 60% in size
#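 Kinetic colorimetric format: TGR-catalysed, NADPH-driven DTNB reduction monitored via TNB absorbance. Enzyme dispensed at 20 nM; compound exposure 15 min at room temperature before reaction start.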
# SARS PLP yeast: inhibitors of SARS-CoV papain-like protease in yeast; Potency, µM (titrated, usually from 32.9 µM), for inactives: at the top dose activity, positive = growth rescue, most hits filed as activators; AID 485353; S. cerevisiae expressing SARS-CoV PLpro, growth rescue; 330,000 compounds, 0.19% hits; calls by dose curve; note: 0% is about no effect; nearly all actives have a fitted effect of over 55% in size
# The depositor's hits bear a star; ? = inconclusive; / = no result given. Potency is the fitted concentration of half-maximal effect.
SMILES,Sm TGR inh,SARS PLP yeast
CCc1noc(-c2ccc(NCc3ccccc3)c([N+](=O)[O-])c2)n1,-5.3%,/
COC(=O)Cc1c(C)nc2nc(-c3ccc(C)cc3)[nH]n2c1=O,5.9%,15.2%
COc1ccc(NCc2cc3cc4c(cc3n(CC(=O)Nc3ccc(F)cc3F)c2=O)OCO4)cc1,6.4%,/
CCOC(=O)N1CCc2c(sc(NCc3cccc(F)c3)c2C(=O)Nc2ccc(OCC)cc2)C1,-9.8%,/
O=C(O)CCNc1cc(N2CCN(C(=O)c3ccco3)CC2)c2noc3c2c1C(=O)c1ccccc1-3,15.8µM*,-5.6%
CCOC(=O)c1sc2nc(-c3ccco3)c3c(c2c1N)CC(C)(C)OC3,0.891µM*,-4.3%
CN(C)S(=O)(=O)c1ccc(C(=O)Oc2cc(=O)[nH]c3ccccc23)cc1,20µM*,6.7%
Cc1ccc(CNC(=O)c2cc3c(=O)n(C)c4ccccc4c3n2C)o1,-25.9%,-0.7%
C=CCNC(=O)/C(=C\c1ccco1)NC(=O)c1ccco1,-2.7%,-2.3%
CC(/C=C\C=C\c1ccccc1)=N\NC(=O)c1cncc(Br)c1,39.8µM*,0.8%
Cc1ccc(NC(=O)C2(c3cccs3)CCOCC2)cc1Cl,13.3%,/
O=C(CCCn1c(=O)c2ccccc2n(CC(=O)NCc2ccco2)c1=O)NCc1ccco1,25.1µM*,0.3%
CCCCN(C(=O)C1CCCC1)c1c(N)n(CC(C)C)c(=O)[nH]c1=O,31.6µM*,3.6%
C=CSc1sc(Cl)c(N2CCOCC2)c1[N+](=O)[O-],/,0.1%
Cc1ccccc1NC(=O)CSC1=Nc2ccccc2C2=NC(Cc3ccccc3)C(=O)N12 (centres undefined),5.2%,/
COc1ccc(OC)c(CCNC(=O)Cn2ccc3cc(S(=O)(=O)N4CCCCC4)ccc32)c1,6.2%,/
Cc1ccc(CN2C(=O)CCC2C(=O)NCc2ccco2)cc1 (centres undefined),0.0%,4.2%
O=C(Nc1ccc(F)cc1)[C@H](Cc1ccccc1)N1Cc2ccccc2C1=O,-1.8%,/
CCOC(=O)c1cc(OC(=O)c2ccccc2C)n(-c2ccccc2)n1,4.8%,/
O=C(COCc1cc(-c2ccc(F)cc2)on1)Nc1cccc(C(F)(F)F)c1,11.1%,/
CCCCCn1c(=O)[nH]c2cc(C(=O)NCc3ccc(C)cc3)ccc2c1=O,2.6%,/
CCn1ccc2cc(S(=O)(=O)N3CCCN(C(=O)Nc4ccc(C)cc4Cl)CC3)ccc21,-5.4%,/
Cc1nn2c(=O)cc(COC(=O)c3cccc(NC(=O)c4ccc(F)cc4)c3)nc2s1,-0.4%,/
CCCNC(=O)c1ccc(COc2ccc(Cl)cc2)o1,?,-7.4%
Cc1ccc(NC(=O)c2c(C)oc3nc(C)nc(N4CCCC4)c23)c(C)c1,3.1%,/
SMILES,Sm TGR inh,SARS PLP yeast
O=C1CC(N(O)C2CC(=O)N(Cc3ccccc3)C2=O)C(=O)N1Cc1ccccc1 (centres undefined),?,-29.9%
CCOc1ccc(NC(=O)c2c(C)nn(-c3ccc(F)cc3)c2-n2cccc2)cc1,-1.4%,/
CC(C)(C)c1ccc(OCC(=O)NNC(=S)NC(=O)c2ccco2)c(Br)c1,0.3%,4.1%
COc1ccc(/C=C2\SC(N)=NC2=O)cc1,-2.7%,-3.1%
O=C(O)c1cccc(N2C(=O)CCC2=O)c1,-5.7%,0.6%
O=C1OCCC1Sc1nnc(-c2ccccc2)o1 (centres undefined),-1.9%,-3.7%
COc1ccc(C(=O)Oc2c(Sc3ccc(C)cc3)c(C)nn2C(C)(C)C)c(OC)c1,8.7%,/
O=C1C(=Cc2ccc(Br)o2)C(=O)c2ccccc21,11.2µM*,4.6%
Cc1cc(C)n2nc3ccccc3c2n1,1.8%,-1.3%
CCOc1ccc(-n2c(-c3ccc(Br)cc3)cc3c2CC(C)(C)CC3=O)cc1,-2.9%,/
Cc1ccc(CN(C)C(=O)c2cccc(S(=O)(=O)N3CCc4ccccc4C3)c2)o1,28.2µM*,-2.1%
O=C(O)c1cc(/C=C/C(=O)c2cc(F)ccc2O)c2c(c1)COCO2,28.2µM*,0.2%
CCCSc1ncc(Cl)c(C(=O)N(Cc2ccccc2)c2ccc(OC)cc2)n1,2.4%,/
O=C(NCC(c1ccco1)S(=O)(=O)c1ccc(Cl)cc1)c1ccc(C(F)(F)F)cc1 (centres undefined),0.891µM*,/
CCOC(=O)c1c(N2C(=O)C3C4C=CC(O4)C3C2=O)sc2c1CCCC2 (centres undefined),3.16µM*,/
Cc1ccc(NC(=O)Cn2cc(S(=O)(=O)c3ccccc3)c(=O)c3cc4c(cc32)OCO4)cc1,-18.6%,/
COc1cc(C2C3=C(CC(C)(C)CC3=O)Nc3c2c(=O)[nH]c(=O)n3Cc2ccccc2)ccc1O (centres undefined),50.1µM*,4.6%
COc1ccc(Cl)cc1NC(=S)NCCCN1CCCC1=O,50.1µM*,-0.9%
COc1ccccc1CNC(=O)c1cccc(NC(=O)N2CCSc3ncccc32)c1,0.1%,/
O=C(CCCN1C(=O)c2cccnc2Oc2ccc(Cl)cc21)N1CCCCC1,12.6µM*,0.4%
COc1ccc2c(C)cc(SCC(=O)Nc3nsc(-c4ccccc4C)n3)nc2c1,1.9%,/
CCC(C(=O)NC1CCN(C)CC1)c1ccccc1 (centres undefined),-7.4%,13.4%
O=C1C(Cl)=C(NCCCO)C(=O)c2ccccc21,32.6%,-10.3%
COc1cc(/C=C/C(=O)OCC(=O)N2CC(=O)Nc3ccccc32)ccc1O,44.7µM*,-0.3%
COc1ccc(S(=O)(=O)n2nc(OC(C)=O)cc2N)cc1,25.1µM*,-0.3%
SMILES,Sm TGR inh,SARS PLP yeast
COc1cc(CN(C(=O)COc2ccc(C)c(C)c2)c2ccccn2)cc(OC)c1OC,0.4%,/
Cc1noc(/C=C/c2ccccc2F)c1S(=O)(=O)N1CCC(C(=O)N2CCOc3ccccc32)CC1,0.5%,/
COc1ccccc1-c1cc(C(F)(F)F)nc(S(=O)(=O)CCCC(=O)O)n1,?,8.4%
COc1ccc(NC(=O)N2CCC(CN3CCCC3)CC2)c(OC)c1,-18.0%,/
CCN(C(=O)CSc1nc2ccccc2n1CC(=O)N1CCCC(C)C1)c1ccccc1 (centres undefined),-3.2%,/
CCOC(=O)c1ccc(N2C(=O)C3CC=CCC3C2=O)cc1 (centres undefined),3.2%,-4.9%
CC1C(=O)Nc2ccc(S(=O)(=O)NCc3ccc(N(C)C)cc3)cc2NC1=O (centres undefined),-2.0%,/
CCCCc1ccc(N2C(=O)[C@@H]3C(CC(N)=O)NC4(C(=O)Nc5ccc(F)cc54)[C@@H]3C2=O)cc1 (some centres undefined),0.0%,-15.0%
O=C(CN1CCN(Cc2ccccc2F)C1=O)NCc1ccco1,28.2µM*,4.3%
Cc1ccc(NC(=O)c2cc(N3C(=O)C=CC3=O)ccc2N2CCOCC2)cc1Cl,0.708µM*,-87.4%
COc1cc(/C=C2/NC(=O)N(Cc3ccccc3F)C2=O)cc(OC)c1O,14.1µM*,2.1%
COc1ccccc1Cn1cc(C(=O)c2ccc(C)cc2)c(=O)c2cc3c(cc21)OCCO3,-0.5%,/
COc1ccc(Cl)cc1NC(=S)NCCc1ccc(S(N)(=O)=O)cc1,2.82µM*,1.0%
Cc1ccc(S(=O)(=O)N(C)c2ccc(OCC(=O)NCc3ccco3)cc2)cc1,1.5%,-0.1%
Cc1ccc(-n2cnnn2)cc1S(N)(=O)=O,15.2%,/
O=C1CC(N2CCOCC2)C(=O)N1CCN1C(=O)CC(N2CCOCC2)C1=O (centres undefined),-24.4%,0.0%
COc1ccc(NCc2cc3cc4c(cc3n(CC(=O)Nc3cc(C)ccc3C)c2=O)OCCO4)cc1,4.8%,/
O=C(NCCc1ccccc1)c1nn(-c2ccc(F)cc2)nc1CO,4.0%,/
COc1ccc(-c2cc(C(F)(F)F)nc(S(=O)(=O)CCCC(=O)Nc3cccc(O)c3)n2)cc1OC,35.5µM*,-1.9%
